From PubChem
Epigenetic derep = Quantitative High-Throughput Screen for Regulators of Epigenetic Control; murine LDR cells, GFP reporter derepression, 30 h; Potency, µM (titrated, usually from 53.9 µM), for the others: top-dose GFP activation, usual class: activators; hit rate 0.2% among 280,000; further: potency means the concentration at half of the fitted maximal effect; % of control where 0% means no effect; nearly all actives have a fitted effect of over 60% in size
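Murine LDR cells bearing a silenced CMV-driven GFP reporter were exposed to compound for 30 h at 37 C. After PBS washes, GFP-positive cells (20-120 um objects) counted by laser-scanning microplate cytometry.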
Vif-APOBEC3G blk = qHTS for Inhibitors of Vif-A3G Interactions: qHTS | DNA dC->dU-editing enzyme APOBEC-3G (Homo sapiens), Q9HC16 | HeLa A3G-eYFP + Vif (tagged APOBEC3G with the HIV-1 protein that degrades it), YFP fluorescence, overnight | Potency, µM (titrated, usually from 46.1 µM), for the others: at the highest dose activity, negative = active, actives largely listed as inhibitors | hit rate 0.076% among 410,000 | AID 602310, 2012; further: potency means the concentration at half of the fitted maximal effect; on the % scale 0 is the no-effect control and ±100 the full control effect; nearly all actives have a fitted effect of over 60% in size
Target sequence (Q9HC16 whole entry, looked up): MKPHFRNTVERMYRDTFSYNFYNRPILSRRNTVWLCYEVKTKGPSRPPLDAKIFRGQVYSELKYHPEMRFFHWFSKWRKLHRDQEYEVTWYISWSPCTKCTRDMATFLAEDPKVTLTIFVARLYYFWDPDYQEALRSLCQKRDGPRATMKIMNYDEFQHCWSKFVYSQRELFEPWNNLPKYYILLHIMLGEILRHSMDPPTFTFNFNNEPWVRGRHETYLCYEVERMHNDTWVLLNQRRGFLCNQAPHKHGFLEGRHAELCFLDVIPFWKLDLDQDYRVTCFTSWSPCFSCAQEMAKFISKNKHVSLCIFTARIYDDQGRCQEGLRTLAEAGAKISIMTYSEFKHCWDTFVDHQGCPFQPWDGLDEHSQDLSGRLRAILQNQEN
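HeLa cells stably expressing Vif and C-terminally eYFP-tagged A3G, seeded overnight at 37 deg C, then exposed to compound by pintool overnight at 37 deg C. Rise in yellow fluorescence (Ex 488/Em 500-530, Acumen) marks blocked Vif-driven A3G degradation.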
Vif-APOBEC3F blk = qHTS for Inhibitors of Vif-A3F Interactions: qHTS. Potency, µM (series often up to 46.1 µM), inactives show at the highest dose activity, negative = active. hit rate 0.2% among 390,000. AID 602313, 2012. HeLa A3F-eYFP + Vif (tagged APOBEC3F with the HIV-1 protein that degrades it), YFP fluorescence increase; further: potency means the concentration at half of the fitted maximal effect; % of control where 0% means no effect; nearly all actives have a fitted effect of over 65% in size
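Fluorescence increase (Ex 488/Em 500-530) after overnight compound treatment at 37 deg C flags inhibition of Vif-driven A3F-eYFP loss in stable HeLa A3F-eYFP/Vif cells seeded overnight beforehand.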
PINK1 expr mod = A Quantitative High throughput Screen to Identify Chemical Modulators of PINK1 Expression | hit rate 0.2% among 410,000 | Potency, µM (series often up to 76.6 µM), for the others: at the highest dose activation (PINK1 increase), actives largely listed as activators | PINK1 immunofluorescence, high-content cytometry, 24 h; active means well fitted activation curve with a large enough effect; inconclusive means small, poorly fitted or top-dose-only effect; cell line not stated here; further: potency means the concentration at half of the fitted maximal effect; % of control where 0% means no effect; nearly all actives have a fitted effect of over 65% in size
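Compound titrations (5 concentrations, 24 h) on a stable cell line; DMSO and CCCP controls. Endpoint: fixed-cell PINK1 immunofluorescence with mitochondrial, cell and nuclear markers, scanned by microplate cytometer.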
C127i cell count = Parental Cell Counter Screen Assay for Epigenetic Modulators: Hit Validation; shares compounds with Epigenetic derep; mouse c127i parental cells, fluorescent cell count, 30 h; Potency, µM, for the others: top-dose fluorescent cell count, most hits filed as activators; hit rate 20% among 60; AID 493065, 2011
HCC4017 tox = HCC4017 Cell Viability Secondary Assay for qHTS Assay for Epigenetic Modulators. shares compounds with Epigenetic derep. HCC4017 NSCLC viability, CellTiter-Glo ATP luminescence, 72 h. Potency, µM (highest dose often 46.1 µM), for inactives: top-dose activity change, negative = cytotoxicity, usual class: cytotoxic. hit rate 30% among 45
H358 viab = H358 Cell Viability Secondary Assay for qHTS Assay for Epigenetic Modulators: Round 2 | H358 NSCLC viability, ATP luminescence, 72 h | Potency, µM (top dose mostly 46.1 µM), without a hit: at the highest dose activity change, negative = viability loss, most hits filed as cytotoxic | shares compounds with Epigenetic derep | hit rate 30% among 45
Numbers without * were called inactive; ? = inconclusive; nt = no result given. A selection: hits, their analogues and other compounds. The true share with any hit is near 0.52%. Unless noted, the call rests on the fitted dose curve; in most records, active means well fitted curve in the direction sought with a large enough effect; inconclusive means small, poorly fitted or top-dose-only effect, or another doubt; inactive means no such curve, though single readings can be large; an effect the other way counts as inactive or inconclusive.

SMILES | Epigenetic derep | Vif-APOBEC3G blk | Vif-APOBEC3F blk | PINK1 expr mod | C127i cell count | HCC4017 tox | H358 viab
CCN(CC)CCNC(=O)c1cnn(-c2nccc(-c3cc4ccccc4o3)n2)c1C | nt | nt | nt | 0% | nt | nt | nt
O=C(N/N=C/c1ccccn1)c1cc(-c2ccc(Cl)cc2)nc2ccccc12 | 5µM* | ? | ? | 6% | 3% | ? | ?
CCC(=O)N1CCN(c2ccc(NC(=O)c3ccc([N+](=O)[O-])o3)cc2Cl)CC1 | ? | -10% | -11% | -1% | 4% | 2.8µM* | 1.4µM*
CC1=NN(c2nc3ccccc3[nH]2)C(=O)C1Cc1ccccc1 (stereo unspecified) | ? | ? | ? | ? | 7% | 4.4µM* | 7.9µM*
COc1ccccc1C=NNC(=O)NN=Cc1ccccc1OC | nt | -18% | 2% | 10% | nt | nt | nt
Cc1ccc(Cn2cnc3c(cnn3C(C)(C)C)c2=O)cc1F | nt | 4% | nt | nt | nt | nt | nt
O=C(Cn1c(=O)n(Cc2ccc(F)cc2)c(=O)c2sc3ccccc3c21)Nc1ccc(F)cc1F | ? | 0% | -6% | 2% | 1% | nt | nt
CCc1ccc(NC(=O)C2CCC(CNS(=O)(=O)c3ccc4c(c3)CC(C)N4C(C)=O)CC2)cc1 (stereo unspecified) | ? | 7% | 0% | 3% | 1% | ? | -11%
Cc1nc(CSc2nsc(/C=C/N(C)C)c2C#N)cs1 | 6.3µM* | ? | ? | 0% | 10% | nt | nt
COc1ccccc1-c1ccnc(-n2ncc(C(=O)N(C)C(C)c3nc(C)cs3)c2C2CC2)n1 (stereo unspecified) | nt | nt | nt | 0% | nt | nt | nt
CCOc1ccc(NC(=O)c2nc(S(=O)(=O)Cc3ccccc3F)ncc2Cl)cc1 | ? | -1% | -2% | -2% | 0% | 7.1µM* | 7.9µM*
Cc1ccccc1NC(=O)c1ccccc1NC(=O)c1ccccc1Cl | -2% | 5% | -8% | 1% | nt | nt | nt
COc1ccc2c(C)nc(Nc3nc(-c4ccccc4)cc(=O)[nH]3)nc2c1 | 3.5µM* | -7% | 9% | 5% | 6% | 8.9µM* | 4.4µM*
O=C(NCc1ccco1)c1sc(=S)n2c1[nH]c(=O)c1ccccc12 | 1% | 1% | -8% | ? | nt | nt | nt
Cc1ccc(C(=O)Nc2cccc(-c3nc(CNC(=O)c4cccc(C)c4C)c(C)o3)c2)s1 | nt | nt | nt | 1% | nt | nt | nt
Cc1cnc(C)c(-c2ccc3c(c2)CC(CNC(=O)Cc2c(C)[nH]c4ccccc24)O3)n1 (stereo unspecified) | nt | nt | nt | -1% | nt | nt | nt
Oc1c(N=Nc2ccccn2)ccc2ccccc12 | 10µM* | -17% | -14% | -2% | 2% | 2µM* | 1.3µM*
Cc1cccc(C(=O)Nc2sc(C)c(-c3ccccc3)c2C#N)c1 | 0% | 2% | -2% | 2% | nt | nt | nt
CN1CCCN(C(=O)[C@@H]2C[C@@H](Sc3nc4ccccc4[nH]3)CN2Cc2ccc(OC(F)(F)F)cc2)CC1 | nt | nt | nt | 0% | nt | nt | nt
CCC1CN(CCNC(=O)c2ccccc2-n2cccn2)Cc2cc(OC)ccc2O1 (stereo unspecified) | nt | nt | nt | 0% | nt | nt | nt
Cc1cc(N2CCN(c3ccc([N+](=O)[O-])c4cccnc34)CC2)c2ccccc2n1 | 7.1µM* | ? | 3.5µM* | ? | 14µM* | nt | nt
CN(C)S(=O)(=O)c1cccc(NC(=S)N/N=C/c2ccco2)c1 | 3.5µM* | -4% | 8% | 1% | 6% | -1% | -3%
CCc1nc2cc(C(=O)N3CCCN(C=O)CC3)cc(NC(=O)c3ccccc3OC)c2n1C | nt | nt | nt | -1% | nt | nt | nt
CCOn1c(=O)c[n+]([O-])c2ccccc21 | 10µM* | ? | ? | -1% | 28% | -3% | -5%
